# Values joined by “and” are separate entries in the source; they are usually repeats but may differ in a detail not shown here. Equal entries are not always repeated. Records with an inconclusive call do not appear. Unmarked numbers belong to inactive results. Active and inactive are the calls of the source. Calls come from the whole dose curve; as a rule, active = well fitted curve in the direction sought with a large enough effect; inconclusive = small, poorly fitted or top-dose-only effect, or another doubt; inactive = no such curve, though single readings can be large; an effect the other way counts as inactive or inconclusive.
# What was measured:
# JEG-3 = test: Primary qHTS to identify gynecologic anti-cancer compounds using libraries of approved drugs and bioactive compounds (AID 1345084); details: Gynecologic cancer cell panel viability, ATPlite luminescence, 48 h; series mostly up to 57.5 µM; note: nearly all actives have a fitted effect of over 55% in size
# How it was run: (§1)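 Five-point cytotoxicity, 48 h drug exposure at 37 C, 5% CO2, on cells seeded 16 h beforehand. ATP content read by ATPlite luminescence.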
# SKOV3 = test: as above; details: Gynecologic cancer cell panel viability, ATPlite luminescence, 48 h; series mostly up to 57.5 µM
# How it was run: as §1
# Tov112D = test: as above; details: Gynecologic cancer cell panel viability, ATPlite luminescence, 48 h; series mostly up to 57.5 µM
# How it was run: as §1
# PA-1 = test: as above; details: Gynecologic cancer cell panel viability, ATPlite luminescence, 48 h; series mostly up to 57.5 µM
# How it was run: as §1
# Tov-21-G = test: as above; details: Gynecologic cancer cell panel viability, ATPlite luminescence, 48 h; series mostly up to 57.5 µM
# How it was run: as §1
# OV90 = test: as above; details: Gynecologic cancer cell panel viability, ATPlite luminescence, 48 h; series mostly up to 57.5 µM
# How it was run: as §1
# [1] = qHTS assay to identify inhibitors of the type 1 interferon - major histocompatibility complex class I in skeletal muscle: Counter screen cell viability and HiBit confirmation (AID 1347412); details: iHSKM muscle cells + IFN-b, HiBiT or CellTiter-Glo, 24 h; for activity change, negative = inhibition: at 45.9 µM (top of the series); for all read-outs here: nearly all actives have a fitted effect of over 60% in size
# How it was run: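 CRISPR HLA-B*08:01-HiBit immortalized human myoblasts (C25cl48) stimulated with 4 ng/ml IFN-beta and compounds (12-point 1:3, top 46 uM final) for 24 h at 37 C. Duplicate plates read by HiBit lytic luminescence or CellTiter Glo ATP.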
# [2] = Drug repurposing screens with cells derived from glioblastoma tumor samples (AID 1345199); details: GBM patient neurospheres viability, ATP luminescence, 48 h; note: nearly all actives have a fitted effect of over 40% in size
# How it was run: (§2)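 Four patient lines of CD133+ GBM neurospheres were screened at several concentrations; hits were retested in those lines plus three slower-growing GBM lines, using 48-hour treatment and ATP-based viability.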
# astro = test: as above; details: viability, ATP luminescence, 48 h; series mostly up to 45.9 µM
# How it was run: as §2
# % is set by controls: 0 for no effect and ±100 for the full control effect; potency is the fitted concentration of half-maximal effect.
compound,measurement,setting,value
COC(=O)c1ccc2c(C(=Nc3ccc(N(C)C(=O)CN4CCN(C)CC4)cc3)c3ccccc3)c(O)[nH]c2c1,Potency,JEG-3,inactive
same,Potency,SKOV3,inactive
same,Potency,Tov112D,inactive
Cc1cnc(Nc2ccc(F)cc2Cl)nc1-c1c[nH]c(C(=O)N[C@H](CO)c2cccc(Cl)c2)c1,Potency,JEG-3,inactive
same,Potency,PA-1,31.6 µM (active)
same,Potency,Tov-21-G,28.2 µM (active)
O=C(O)C1(Cc2cccc(Nc3nccs3)n2)CCC(Oc2cccc(Cl)c2F)CC1 (stereo not drawn),Potency,JEG-3,inactive
same,Potency,OV90,inactive
same,Potency,Tov112D,1 µM (active)
CNc1nccc(-c2cccnc2Oc2cc(C(=O)Nc3cccc(C(F)(F)F)c3)ccc2C)n1,Potency,JEG-3,inactive
same,Potency,SKOV3,28.2 µM (active)
same,Potency,Tov-21-G,28.2 µM (active)
Nc1nc(Nc2ccc(S(N)(=O)=O)cc2)nn1C(=O)c1c(F)cccc1F,Potency,JEG-3,inactive
same,Potency,PA-1,28.2 µM (active)
same,Potency,SKOV3,inactive
same,Potency,[1]; HiBiT,2.49 µM (active)
same,"activity change, negative = inhibition",[1]; Viability,19%
c1ccc2c(CCNc3ccc(Nc4ccncc4)cc3)c[nH]c2c1,Potency,JEG-3,inactive
same,Potency,PA-1,10 µM (active)
same,Potency,Tov-21-G,inactive
same,"activity change, negative = inhibition",[1]; HiBiT,19.8%
same,"activity change, negative = inhibition",[1]; Viability,-28.3%
COc1cc2c(cc1-c1c(C)noc1C)ncc1[nH]c(=O)n([C@H](C)c3ccccn3)c12,Potency,JEG-3,12.6 µM (active)
same,Potency,PA-1,inactive
same,"activity change, negative = inhibition",[1]; Viability,1.25%
Cn1cc(-c2[nH]c3cc(NC(=O)[C@H](N)C4CCCCC4)cc4c3c2C=NNC4=O)cn1,Potency,JEG-3,inactive
same,Potency,SKOV3,7.08 µM (active)
same,Potency,Tov-21-G,10 µM (active)
COc1ccc(OC)c(-c2nnc3ccc(-c4ccc(OC)c(O[C@@H]5CCOC5)c4)nn23)c1,Potency,OV90,inactive
Nc1ccccc1NC(=O)c1ccc(CNc2nccc(-c3cccnc3)n2)cc1,Potency,JEG-3,3.55 µM (active)
same,Potency,PA-1,0.708 µM (active)
same,Potency,SKOV3,3.98 µM (active)
same,Potency,Tov-21-G,2.82 µM (active)
same,Potency,Tov112D,3.55 µM (active)
same,Potency,[1]; HiBiT,3.94 µM (active)
same,"activity change, negative = inhibition",[1]; Viability,3.24%
Cc1cc(Nc2cc(N3CCN(C)CC3)nc(Sc3ccc(NC(=O)C4CC4)cc3)n2)n[nH]1,Potency,JEG-3,inactive
same,Potency,Tov-21-G,inactive
Cc1c(C)n(Cc2ccc(-c3ccccc3C(=O)O)cc2)c2ccc(C(=O)N[C@@H](C)c3ccc([N+](=O)[O-])cc3)cc12,Potency,JEG-3,inactive
same,Potency,OV90,inactive
same,Potency,Tov-21-G,inactive
same,Potency,Tov112D,inactive
Cc1c(CN2CCN(S(C)(=O)=O)CC2)sc2c(N3CCOCC3)nc(-c3cnc(N)nc3)nc12,Potency,OV90,1.41 µM (active)
same,Potency,PA-1,1.58 µM (active)
same,Potency,SKOV3,0.562 µM (active)
same,Potency,Tov-21-G,2 µM (active)
Cc1nc2ccc(CN(C)c3ccc(C(=O)N[C@@H](CCC(=O)O)C(=O)O)s3)cc2c(=O)[nH]1,Potency,JEG-3,0.631 µM (active)
same,Potency,SKOV3,inactive
same,Potency,Tov112D,0.316 µM (active)
same,"activity, negative = cell killing","[2]; at 45.9 µM (top of the series), tumour line D",-5.32% and -11.6%
same,"activity, negative = cell killing","[2]; at 46.1 µM (top of the series), tumour line C",0.947% and 1.27%
same,Potency,astro,inactive
CNC(=O)c1nn(C)c2c1C(C)(C)Cc1cnc(Nc3ccc(N4CCN(C)CC4)cc3)nc1-2,Potency,JEG-3,11.2 µM (active)
same,Potency,PA-1,2.24 µM (active)
same,Potency,Tov112D,2.24 µM (active)
same,Potency,[1]; HiBiT,1.98 µM (active)
same,"activity change, negative = inhibition",[1]; Viability,28.9%
COc1cc(Nc2ncc(F)c(Nc3ccc4c(n3)N(COP(=O)(O)O)C(=O)C(C)(C)O4)n2)cc(OC)c1OC,Potency,OV90,12.6 µM (active)
same,Potency,PA-1,11.2 µM (active)
same,Potency,SKOV3,10 µM (active)
same,Potency,Tov-21-G,14.1 µM (active)
O=C(O)c1ccc2c(c1)nc(Nc1cccc(Cl)c1)c1ccncc12,Potency,JEG-3,inactive
same,Potency,Tov-21-G,22.4 µM (active)
COc1cc2nccc(Oc3ccc(NC(=O)C4(C(=O)Nc5ccc(F)cc5)CC4)cc3)c2cc1OC,Potency,JEG-3,11.2 µM (active)
same,Potency,PA-1,7.94 µM (active)
CCS(=O)(=O)c1cccc(-c2cc(C(=O)NC3CCN(C)CC3)c(C)c3[nH]c4ncc(C)cc4c23)c1,Potency,JEG-3,8.91 µM (active)
same,Potency,PA-1,1.26 µM (active)
same,Potency,SKOV3,5.62 µM (active)
same,Potency,Tov112D,2 µM (active)
same,Potency,[1]; HiBiT,2.79 µM (active)
CS(=O)(=O)c1ccc(-c2cnc(N)c(C(=O)Nc3ccccc3)n2)cc1,Potency,JEG-3,inactive
same,Potency,OV90,inactive
same,Potency,Tov-21-G,8.91 µM (active)
same,Potency,Tov112D,inactive
COC(=O)C1=C(C)NC(C)=C(C(=O)OCCN2CCN(C(c3ccccc3)c3ccccc3)CC2)C1c1cccc([N+](=O)[O-])c1 (stereo not drawn),Potency,JEG-3,inactive
same,Potency,OV90,inactive
same,Potency,Tov-21-G,inactive
same,Potency,Tov112D,inactive
same,"activity, negative = cell killing","[2]; at 45.9 µM (top of the series), tumour line B",-14.4%
same,Potency,[2]; tumour line A,3.16 µM (active)
same,Potency,[2]; tumour line C,16.4 µM (active)
same,Potency,[2]; tumour line D,15.8 µM (active)
same,Potency,astro,inactive
Cc1c(NC(=O)OC[C@@H]2COCCN2)cn2ncnc(Nc3ccc4c(cnn4Cc4cccc(F)c4)c3)c12,Potency,JEG-3,inactive
same,Potency,Tov-21-G,inactive
same,Potency,Tov112D,inactive
Nc1cccc(-c2cc3c(Oc4cccc(O)c4)ncnc3[nH]2)c1,Potency,JEG-3,inactive
same,Potency,SKOV3,3.98 µM (active)
